Results on 23 compounds are retold here after PubChem BioAssay (NCATS).

Inconclusive results are not listed. Unmarked numbers belong to inactive results. Activity calls are given as the source filed them. Calls come from the whole dose curve; as a rule, active = well fitted curve in the direction sought with a large enough effect; inconclusive = small, poorly fitted or top-dose-only effect, or another doubt; inactive = no such curve, though single readings can be large; an effect the other way counts as inactive or inconclusive.

Test [1] is described as follows: qHTS of pediatric cancer cell lines to identify multiple opportunities for drug repurposing: Primary screen for U-2 OS cells (AID 1347096). Note: nearly all actives have a fitted effect of over 50% in size. A digest of the protocol:
(§1)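 Cells (500-1,000/well) in growth media were settled 5 h at 37 degrees C, then given compounds for 48 h. Viability was read as CellTiter-Glo luminescence. Primary runs used MIPE at 11 points (0.78 nM-46 µM) and NPC at 8 points (0.59 nM-46 µM); follow-ups used 11 points.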
In general terms: Quantitative high-throughput screening tests each substance at several concentrations.

The nature of test [2]: qHTS of pediatric cancer cell lines to identify multiple opportunities for drug repurposing: Primary screen for SK-N-SH cells (AID 1347098).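 Note: DMSO served as neutral control and bortezomib at 2.3 µM as positive control; nearly all actives have a fitted effect of over 65% in size.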 The gist of the method:
(§2)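 Cells (500-1,000/well) rested 5 h, then received compounds for 48 h; metabolically active cells were measured by CellTiter-Glo luminescence. Final concentrations spanned up to 46 µM (MIPE, 11-point) or 0.59 nM-46 µM (NPC, 8-point) in primary screens, 11-point in follow-ups.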

The nature of test [3]: qHTS of pediatric cancer cell lines to identify multiple opportunities for drug repurposing: Primary screen for NB1643 cells (AID 1347099). Note: nearly all actives have a fitted effect of over 50% in size. The gist of the method:
(§3)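 Quantitative HTS format: each compound titrated (MIPE 11 points from 0.78 nM, NPC 8 points from 0.59 nM) onto cells plated 5 hours earlier. After 48 h at 37 degrees C, CellTiter-Glo luminescence was recorded.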

The nature of test [4]: qHTS of pediatric cancer cell lines to identify multiple opportunities for drug repurposing: Primary screen for LAN-5 cells (AID 1347100). The gist of the method:
as §1

Test [5] in a line: qHTS of pediatric cancer cell lines to identify multiple opportunities for drug repurposing: Primary screen for BT-12 cells (AID 1347101). Note: nearly all actives have a fitted effect of over 25% in size. Note: potency is the fitted concentration of half-maximal effect. The gist of the method: as §2
Test [6] can be described thus: qHTS of pediatric cancer cell lines to identify multiple opportunities for drug repurposing: Primary screen for Rh18 cells (AID 1347102). Note: nearly all actives have a fitted effect of over 65% in size. The gist of the method:
as §1

The nature of test [7]: qHTS of pediatric cancer cell lines to identify multiple opportunities for drug repurposing: Primary screen for MG 63 (6-TG R) cells (AID 1347105). Note: nearly all actives have a fitted effect of over 50% in size. The gist of the method: as §3
Test [8] is described as follows: qHTS of pediatric cancer cell lines to identify multiple opportunities for drug repurposing: Primary screen for Saos-2 cells (AID 1347097). Note: nearly all actives have a fitted effect of over 40% in size. Note: potency is the fitted concentration of half-maximal effect. The gist of the method:
as §3

Test [9] is described as follows: qHTS of pediatric cancer cell lines to identify multiple opportunities for drug repurposing: Primary screen for OHS-50 cells (AID 1347103). Note: nearly all actives have a fitted effect of over 40% in size. Note: potency is the fitted concentration of half-maximal effect. The gist of the method:
as §2

Test [10] can be described thus: qHTS of pediatric cancer cell lines to identify multiple opportunities for drug repurposing: Primary screen for RD cells (AID 1347104). Note: nearly all actives have a fitted effect of over 55% in size. Note: potency is the fitted concentration of half-maximal effect. A digest of the protocol: as §3

On to `C[C@H]1[C@H]2CC[C@H]3[C@@H]4CC=C5C[C@@H](N(C)C)CC[C@]5(C)[C@H]4CC[C@]23CN1C`, for which the Potency entry in [1], in [2], in test [3], in test [4], in test [5] and in test [6] was “inactive” each time. Besides, the Potency result in test [7] is “inactive”.

For the compound `Cc1nc(-c2ccc(Cl)cc2)oc1COC(C)(C)C(=O)O`, the Potency result in [1], in [8], in test [3], in test [5], in test [6] and in test [9] was “inactive” throughout. In addition, the Potency result in [10] and in test [7] was “inactive” throughout.

With `CC(C)CCCC(C)N` (configuration not stated), the Potency result in [1], in test [2], in [3], in test [4], in [5] and in test [6] was “inactive” throughout. Moreover, the Potency entry in test [9], in [10] and in test [7] was “inactive” in each case.

In the case of `O=C(N/N=C/c1ccc([N+](=O)[O-])o1)c1ccc(O)cc1`, the Potency entry in [1], in [8] and in test [7] was “inactive” throughout. For the same compound, the Potency in test [5] is 13.8 µM (active).

For `CC(=O)NCCCCCC(=O)O`, the Potency entry in [1], in test [2], in test [3], in test [4], in [5] and in test [6] was “inactive” throughout. For the same compound, the Potency entry in test [9], in test [10] and in [7] was “inactive” in each case.

Consider `CCOC(=O)Nc1ccc2c(c1)N(C(=O)CCN1CCOCC1)c1ccccc1S2`, for which the Potency entry in [1], in [2], in test [3], in test [4], in test [5] and in test [6] was “inactive” in each case. In addition, in test [9], the Potency entry was “inactive”.

Take `NC(=O)c1ccccc1O`: the Potency entry in test [1], in test [2], in test [3], in test [4], in test [5] and in [9] was “inactive” throughout. Further, the Potency entry in test [10] and in [7] was “inactive” in each case.

Regarding `Cc1c[nH]c2ccccc12`, the Potency result in [1], in test [8], in test [3], in test [5], in test [6] and in test [9] was “inactive” in each case. Moreover, the Potency result in test [10] and in [7] was “inactive” throughout.

Consider `COc1cc(O)c(C(=O)c2ccccc2)cc1S(=O)(=O)O`, for which the Potency entry in test [1], in test [8], in test [3], in test [5], in test [6] and in [9] was “inactive” throughout. The Potency entry in test [10] and in test [7] was “inactive” throughout.

As for `N#CCC(=O)NN`, the Potency result in test [1], in test [2], in test [3], in [4], in [5] and in test [6] was “inactive” in each case. The Potency result in test [9], in [10] and in [7] was “inactive” in each case.

As to `NC(=O)C1(N2CCCCC2)CCN(CCCC(=O)c2ccc(F)cc2)CC1`, the Potency result in [1], in test [2], in [3], in test [4], in [5] and in [6] was “inactive” throughout. In addition, the Potency entry in [9], in [10] and in [7] was “inactive” throughout.

On to `CCCN(CCc1cccs1)[C@H]1CCc2c(O)cccc2C1`, for which the Potency result in test [1], in test [2], in [3], in test [4], in test [5] and in test [6] was “inactive” in each case. For the same compound, the Potency result in [10] and in test [7] was “inactive” in each case.

In the case of `C#C[C@]1(O)CC[C@H]2[C@@H]3CCC4=CC(=O)CC[C@@H]4[C@H]3CC[C@@]21CC`, the Potency entry in test [1], in [2], in test [3], in test [4], in test [5] and in [6] was “inactive” each time. The Potency entry in test [9], in [10] and in test [7] was “inactive” in each case.

In the case of `CCCCCCCCCCC[C@@H](C[C@@H]1OC(=O)[C@H]1CCCCCC)OC(=O)[C@H](CC(C)C)NC=O`, the Potency result in test [1], in [2], in [3], in [4], in test [5] and in test [6] was “inactive” each time.

Regarding `C[N+]1(C)CCC(=C(c2ccccc2)c2ccccc2)CC1`, the Potency entry in test [1], in test [8], in [3], in [5], in test [9] and in test [10] was “inactive” each time. For the same compound, the Potency entry in test [7] is “inactive”.

As to `CCCc1ncc(C[n+]2ccccc2C)c(N)n1`, the Potency result in test [1], in [2], in test [3], in [4], in test [5] and in test [9] was “inactive” in each case. Moreover, the Potency entry in test [10] and in test [7] was “inactive” in each case.

`O=C1C(=O)c2ccccc2C(O)=C1C1CCC(c2ccc(Cl)cc2)CC1` (configuration not stated): the Potency result in test [1], in test [2], in test [3], in test [4], in test [5] and in test [9] was “inactive” in each case. Further, the Potency entry in [10] and in test [7] was “inactive” throughout.

`O=C(O)P(=O)(O)O`: the Potency result in [1], in [2], in test [3], in test [4], in test [5] and in test [6] was “inactive” each time. The Potency entry in test [9], in [10] and in test [7] was “inactive” each time.

As to `CCC1Nc2cc(Cl)c(S(N)(=O)=O)cc2S(=O)(=O)N1` (configuration not stated), the Potency entry in test [1], in test [2], in test [3], in test [4], in test [5] and in [6] was “inactive” in each case. Further, the Potency entry in [9], in [10] and in test [7] was “inactive” in each case.

As for `CCCCN1C[C@H](O)[C@@H](O)[C@H](O)[C@H]1CO`, the Potency entry in test [1], in [2], in [3], in [4], in test [5] and in [6] was “inactive” throughout. For the same compound, the Potency entry in test [9], in test [10] and in [7] was “inactive” each time.

For `CN1CCC[C@@H]1CCO[C@](C)(c1ccccc1)c1ccc(Cl)cc1`, the Potency result in test [1] and in test [3] was “inactive” throughout. The Potency is 21.1 µM (active) in [8], 27.6 µM (active) in test [5], 15.5 µM (active) in test [9] and 26.6 µM (active) in test [10].

In the case of `NS(=O)(=O)c1cc2c(cc1Cl)NC(CC1CCCC1)NS2(=O)=O` (configuration not stated), the Potency entry in test [1], in test [2], in test [3], in [4], in test [5] and in [6] was “inactive” each time. In addition, the Potency entry in test [10] and in test [7] was “inactive” in each case.

On to `CCCCC(CC)COC(=O)c1ccc(N(C)C)cc1` (configuration not stated), for which the Potency result in [1], in test [2], in [3], in [4], in test [5] and in test [6] was “inactive” throughout. For the same compound, the Potency entry in [9], in test [10] and in test [7] was “inactive” throughout.
